About 1,800 (0.53%) of roughly 340,000 compounds were called active. This excerpt belongs to a sample that is enriched for actives. Unmarked numbers belong to inactive results.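 The calls were made as follows: active = activation over 3 SD above normal in the single-dose calcium agonist read (cut at about 30% in these data); inactive = the rest.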

D(2) dopamine receptor (Homo sapiens), sequence (P14416 whole entry, looked up): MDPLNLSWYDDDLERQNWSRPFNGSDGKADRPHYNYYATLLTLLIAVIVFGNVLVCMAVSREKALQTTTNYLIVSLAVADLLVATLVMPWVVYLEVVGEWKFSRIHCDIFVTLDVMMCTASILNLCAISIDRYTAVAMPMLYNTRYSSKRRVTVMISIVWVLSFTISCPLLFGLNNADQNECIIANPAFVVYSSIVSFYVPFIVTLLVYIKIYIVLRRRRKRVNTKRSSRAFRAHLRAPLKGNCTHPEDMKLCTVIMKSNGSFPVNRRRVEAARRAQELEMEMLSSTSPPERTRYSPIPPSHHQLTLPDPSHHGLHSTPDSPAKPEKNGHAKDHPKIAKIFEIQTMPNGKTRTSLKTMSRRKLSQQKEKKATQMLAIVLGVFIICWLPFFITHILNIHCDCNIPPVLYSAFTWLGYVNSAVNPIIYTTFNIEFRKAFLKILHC

For this test, the target named is D(2) dopamine receptor (Homo sapiens) (UniProt P14416). Kind of test: HTS Assay for Allosteric Agonists of the Human D2 Dopamine Receptor: Primary Screen for Agonists. Also: 0% is about no effect. As to conditions: HEK293 T-REx D2 cells, calcium flux agonist mode; at 2 µM; stronger effect = higher value. The source says:
NIH Chemical Genomics Center [NCGC] NIH Molecular Libraries Probe Centers Network [MLPCN] MLPCN Grant: NS064831-01 Assay Submitter (PI): David Sibley Dopamine receptors (DARs) are involved in the etiology and/or therapy of a number of neuropsychiatric and endocrine disorders. For instance, all receptor-based antiparkinsonian drugs work via stimulating the D2 DAR subtype whereas all FDA-approved antipsychotic agents are antagonists of this receptor. […] There are three different types of allosteric modulators that we are seeking, two of which will stimulate or augment receptor signaling, allosteric agonists and potentiators, while the third, allosteric antagonists, will attenuate receptor signaling. The present primary screening assay measures compound agonism by tracking calcium flux in a […], inducible Hek293 Trex D2 cell line.
Freshly passaged cells are plated in 1536 well black, clear bottom plates at a density of 4000 cells/well in 3 ul of complete media containing 1x tetracycline inducer. After an overnight incubation at […] in 5% CO2, cells are loaded with 2 ul of the no wash Calcium Assay Kit (ABD Bioquest) and incubated at room temperature for 30 to 90 minutes. Agonist read: A 10 cycle (1 second/cycle) baseline measurement is taken and then the FDSS online 1536 pintool delivers 23 nl of compound library (as well as dopamine controls) to the plate. The plate is measured for kinetically at 1 cycle/sec for 180 seconds and is considered to be the agonist portion of the assay (eg, compounds which activate a positive calcium response during this portion are flagged as potential agonists). Following the 180 second read, 1 ul of either an EC20 (positive modulation assay) or EC80 (negative modulation assay) is delivered by an onboard pipette head. Measurements are taken kinetically for an additional 180 seconds.
`Cc1c(CN2CC[C@@H](N3CCN(c4ccccn4)CC3)[C@H](O)C2)[nH]c2ccc(F)cc12`: the activation is 76.9% (active). The figure for `O=C(/C=C/c1ccccc1)N1CCN(Cc2cc(=O)n3nc(-c4ccccc4F)sc3n2)CC1` is 0.305%. Consider `Cc1cc(C)n2nc(C(=O)N3CCN(Cc4ccc5c(c4)OCO5)CC3)nc2n1`, for which the activation was 40.9% (active). As to `CCC(C)NC(=O)CCCc1ccccc1` (stereo not drawn), the activation is 1.02%.

As for `CNCC(O)c1ccc(O)c(O)c1` (stereo not drawn), the activation was 64.9% (active). On to `COc1ccc(OC)c(C(=O)c2coc3ccc(O)c(CN4CCOCC4)c23)c1`, for which the activation is 0.863%.

For the compound `COc1ccc(N2CCN(Cc3nnc(-c4ccccc4)o3)CC2)cc1`, the activation is 0%. `CCn1c(=O)n(CC)c2cc(N3CCCC3)c(NC(=O)c3ccccc3Br)cc21`: the activation was 36.9% (active). Turning to `O=C(CN1CCN(C(=O)c2ccco2)CC1)Nc1ccc(Cl)c(C(F)(F)F)c1`, the activation is -0.254%. Consider `O=C1c2cccc3c([N+](=O)[O-])ccc(c23)C(=O)N1CC1CCCO1` (stereo not drawn), for which the activation was 3%. Regarding `Cc1ccc(-n2c(SCC(=O)Nc3cccc(F)c3)nc3c(oc4ccccc43)c2=O)cc1C`, the activation was 2.59%. `COc1cccc(NC(=O)N(Cc2cn(C)c3ccccc23)C2CCCCCC2)c1`: the activation was 0.628%. In the case of `Cc1ccc(Cl)cc1NC(=O)CSc1nccn1C`, the activation is -0.262%. Consider `O=C(C1CCN(Cc2ccc(Cl)cc2)CC1)N1CCN(Cc2ccc3c(c2)OCO3)CC1`, for which the activation was 0.973%. With `Clc1ccc(CN2CCCCCC2)cc1Cl`, the activation is 0.701%. In the case of `CN(C)C(=O)c1nc2ccc(Cl)cn2c1CN1CCN(c2ncccn2)CC1`, the activation was 5.69%. With `CCOc1ccc(N(CC)C(=O)c2noc3c2COc2ccc(C)cc2-3)cc1`, the activation was 0.123%. In the case of `CC1CCCCN1S(=O)(=O)c1ccc(F)c(C(=O)Nc2ccccc2C(F)(F)F)c1` (stereo not drawn) it was 0.192%; in that of `CCn1c(=O)cc(OCC(=O)Nc2cc(Cl)c(OC)cc2OC)c2ccccc21`, -0.253%. As to `CCN(CCCNC(=O)c1ccc(Sc2ccc(C)cc2)c(NC(C)=O)c1)c1cccc(C)c1`, the activation is 0.373%. As for `O=C(NCCCc1ccccc1)C1CCC(=O)N(CCc2ccc(Cl)cc2)C1` (stereo not drawn), the activation is -1.17%. Take `O=C(c1ccco1)N1CCN(Cc2cccc(C(F)(F)F)c2)CC1`: the activation is 59.9% (active). With `CCC(=O)Nc1cccc(C(=O)OCc2cc(=O)n3nc(CC)sc3n2)c1`, the activation was 3.26%. Take `O=C(CN1CCN(c2ncccn2)CC1)Nc1ccccc1C(F)(F)F`: the activation is 57.8% (active).

Consider `O=S(=O)(NCCc1nnc2ccc(SCc3ccc(Cl)cc3Cl)nn12)c1ccccc1`, for which the activation was 0.55%.

As to `Cc1ccc2[nH]c(=O)c(CN3CCCCC3)c(-c3ccccc3)c2c1`, the activation is 16.6%.

For the compound `Cc1csc2nc(COC(=O)c3ccccc3NC(=O)c3ccccc3Cl)cc(=O)n12`, the activation is 0.344%. Turning to `CCOC(=O)N1CCN(Cc2nc3cc(NC(C)=O)ccc3n2C)CC1`, the activation is 0.585%.

The values above are taken from PubChem BioAssay AID485358 (National Center for Advancing Translational Sciences (NCATS), 2010).
